Only some compounds are listed: those with a hit (about 2.8% of all), similar ones and a draw of the others.
IP6K1 inhibitor = blocks human inositol hexakisphosphate kinase 1; Q92551; IP6K1 kinase, ADP-Glo luminescence, 2 h; hits give low values; activity change, % (series mostly up to about 58 µM); hit rate 0.81% among 140,000; AID 1645851; in the data active = activity change below about -25%
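ADP-Glo luminescence measures ADP made by human IP6K1 during a 2 h RT reaction with ATP/IP6 (mix at 1.3 mM/130 uM); top library doses 57.5 and 19.1 uM final.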
KDM5B inhibitor = KDM5B demethylase inhibition. Potency, µM (doses to about 57.7 µM), most hits filed as inhibitors. hit rate 2.6% among 220,000. AID 1347165. KDM5B demethylase, FDH-coupled NADH fluorescence (FDH is formaldehyde dehydrogenase); note: nearly all actives have a fitted effect of over 70% in size
Target sequence (Q9UGL1 whole entry, looked up): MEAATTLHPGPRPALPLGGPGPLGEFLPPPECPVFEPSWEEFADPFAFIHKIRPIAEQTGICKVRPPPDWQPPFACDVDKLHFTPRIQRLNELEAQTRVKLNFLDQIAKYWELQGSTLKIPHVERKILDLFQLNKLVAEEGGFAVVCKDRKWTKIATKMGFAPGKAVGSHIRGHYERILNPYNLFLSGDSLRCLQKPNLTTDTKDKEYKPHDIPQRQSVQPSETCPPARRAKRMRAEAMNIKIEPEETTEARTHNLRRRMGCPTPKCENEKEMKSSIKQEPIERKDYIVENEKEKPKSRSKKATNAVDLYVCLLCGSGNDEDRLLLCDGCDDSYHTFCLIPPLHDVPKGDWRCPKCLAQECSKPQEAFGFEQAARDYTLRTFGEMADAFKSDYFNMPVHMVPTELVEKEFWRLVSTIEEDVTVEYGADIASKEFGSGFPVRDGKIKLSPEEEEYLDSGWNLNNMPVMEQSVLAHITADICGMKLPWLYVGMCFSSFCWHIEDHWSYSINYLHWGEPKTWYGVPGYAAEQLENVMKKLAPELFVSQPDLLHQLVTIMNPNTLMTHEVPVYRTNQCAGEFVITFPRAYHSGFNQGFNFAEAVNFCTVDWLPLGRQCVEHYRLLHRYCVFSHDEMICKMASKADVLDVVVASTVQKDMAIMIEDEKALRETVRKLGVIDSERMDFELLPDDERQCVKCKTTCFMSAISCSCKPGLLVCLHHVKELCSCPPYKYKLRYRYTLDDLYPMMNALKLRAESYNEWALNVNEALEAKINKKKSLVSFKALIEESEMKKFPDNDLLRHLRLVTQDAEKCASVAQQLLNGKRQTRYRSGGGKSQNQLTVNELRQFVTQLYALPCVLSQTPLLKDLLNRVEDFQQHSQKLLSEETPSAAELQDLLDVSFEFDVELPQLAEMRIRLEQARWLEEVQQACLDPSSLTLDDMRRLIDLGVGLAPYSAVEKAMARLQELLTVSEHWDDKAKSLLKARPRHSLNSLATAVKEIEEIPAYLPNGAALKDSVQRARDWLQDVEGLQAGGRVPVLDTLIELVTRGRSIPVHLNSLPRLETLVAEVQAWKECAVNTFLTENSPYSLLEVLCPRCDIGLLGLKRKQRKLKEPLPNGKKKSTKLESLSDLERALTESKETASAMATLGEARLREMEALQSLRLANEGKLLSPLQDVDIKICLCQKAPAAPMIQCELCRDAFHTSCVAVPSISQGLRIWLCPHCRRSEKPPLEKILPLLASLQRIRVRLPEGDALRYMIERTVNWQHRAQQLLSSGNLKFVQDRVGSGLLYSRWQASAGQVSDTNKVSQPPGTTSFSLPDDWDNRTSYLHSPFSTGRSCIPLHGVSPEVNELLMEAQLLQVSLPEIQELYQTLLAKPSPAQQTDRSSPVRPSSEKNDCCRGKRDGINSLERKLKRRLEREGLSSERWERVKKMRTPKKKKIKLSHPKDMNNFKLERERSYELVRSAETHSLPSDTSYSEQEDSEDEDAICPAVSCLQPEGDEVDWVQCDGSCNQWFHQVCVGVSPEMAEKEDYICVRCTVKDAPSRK
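Compound dilutions met 200 nM (final) KDM5BΔAP for 10 min at room temperature before substrate addition. The substrate mix held 12.5 µM H3K4me3 with cofactors 25 µM α-ketoglutarate and 50 µM Fe²⁺. NADH signal gain over 30 min defined activity.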
SNCA expr inh = reduces expression of the alpha-synuclein gene. HEK-293 SNCA-luciferase knock-in, luminescence, 24 h. Potency, µM (series often up to 57.2 µM), actives largely listed as inhibitors. hit rate 0.17% among 140,000; note: nearly all actives have a fitted effect of over 45% in size
HEK293 viab = counter-screen for SNCA expression inhibitors: cell viability | Potency, µM (titrated, usually from 57.1 µM), usual class: cytotoxic | HEK-293-SNCA-luc viability, GF-AFC fluorescence, 24 h | hit rate 0.12% among 150,000; note: nearly all actives have a fitted effect of over 30% in size
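Cytotoxicity counterscreen: after 24 h compound treatment of genome-edited SNCA-luciferase HEK-293 cells, live-cell protease substrate GF-AFC read by fluorescence after 30 min; activity scaled between DMSO (0%) and medium-only (-100%), curves Hill-fitted.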
Large screens that a line does not name were inactive. Unless noted, calls come from the whole dose curve; as a rule, active = well fitted curve in the direction sought with a large enough effect; inconclusive = small, poorly fitted or top-dose-only effect, or another doubt; inactive = no such curve, though single readings can be large; an effect the other way counts as inactive or inconclusive.

O=C(Nc1nc(-c2cccc3ccccc23)cs1)c1ccccn1	none (no result: IP6K1 inhibitor, SNCA expr inh, HEK293 viab)
COc1ccc(CN2CCNC(=O)C2CC(=O)NC2CCCCCC2)c(C)c1C (configuration not stated)	none (no result: IP6K1 inhibitor, SNCA expr inh, HEK293 viab)
CN(CCO)C[C@@H]1CN(C(=O)c2nc3ccccc3[nH]c2=O)C[C@@H]1CO	KDM5B inhibitor 28.2µM, SNCA expr inh inconclusive
CN1CCC(N2CCC[C@H]2C(=O)NCc2cc3n(n2)CCCNC3)CC1	none
O=c1c2c(CO)c(-c3ccccc3)nn2ccn1Cc1ccccc1Cl	KDM5B inhibitor inconclusive
CCCCN(C)C(=O)Cn1ccn2nc(-c3ccccc3)c(CO)c2c1=O	none
c1ccc(-c2nnc3ccc(NC4CCC4)nn23)nc1	KDM5B inhibitor inconclusive
O=C(O)Cn1ccc2cc(OCCc3cccc(-c4ccccc4)c3)cnc21	KDM5B inhibitor inconclusive
Cn1nc(C2CCNC2)c2c(C(=O)NCC(F)(F)F)cc(C3CC3)nc21 (configuration not stated)	KDM5B inhibitor inconclusive
c1cc(-c2nnc([C@H]3CCN(CC4CCCCC4)C3)o2)ccn1	none
COc1ccc(CN2CCNc3cnc(Nc4ccccc4)cc3C2)cc1	KDM5B inhibitor 35µM
Cc1ccc2nc(-c3ccsc3)c(Nc3ccc(C(C)C)cc3)n2c1	none
Fc1ccccc1-c1noc(N2CCOCC2)n1	none
COc1ccc(OC)c(-c2cnc3[nH]cc(CC(=O)NCc4cccnc4)c3c2)c1	none
O=C1CCN(C(=O)C2CCC2)CCCC(C(=O)N2CCN(c3ccccn3)CC2)CCN1 (configuration not stated)	KDM5B inhibitor 22µM
COCCN1Cc2ccc(NCC(C)C)nc2C(C)(C(=O)NCc2cccnc2)C1 (configuration not stated)	KDM5B inhibitor 32µM
CN(C)c1ccc(-c2nnc([C@H]3CCN(Cc4ccccc4)C3)o2)cc1	KDM5B inhibitor inconclusive
COc1ccc([C@@H]2CN(c3ncccc3C#N)C[C@H]2NC(C)=O)cc1	KDM5B inhibitor 28.2µM
Cn1nc(-c2nncn2CC2CC2)c2c1CCN(C(=O)c1n[nH]c3ccccc13)C2	KDM5B inhibitor 20µM
Cc1noc(CN2CCc3nc(-c4ccc(F)cc4F)[nH]c3C2)n1	KDM5B inhibitor 32µM
O=C(Nc1ccc(Cl)cc1)c1cc(S(=O)(=O)NC2CCCCCC2)ccc1F	SNCA expr inh inconclusive, HEK293 viab inconclusive
C=CC(C)(O)CC/C=C(\C)COC1O[C@H](CO)[C@@H](O)[C@H](O)[C@H]1O (some centres not stated)	IP6K1 inhibitor -34, HEK293 viab inconclusive (no result: KDM5B inhibitor, SNCA expr inh)
NC(=O)C1CCN(c2cc(-c3noc([C@@H]4CCCN4Cc4cccnc4)n3)ccn2)CC1	KDM5B inhibitor 39.8µM
O=c1[nH]c2cc3c(cc2c(=O)n1Cc1nc(-c2ccc(C(F)(F)F)cc2)no1)OCO3	none (no result: IP6K1 inhibitor, SNCA expr inh, HEK293 viab)
COc1ccc(-c2cc(C(F)(F)F)nc(SCC(=O)N3CCCCC3)n2)cc1	KDM5B inhibitor inconclusive
CC(C)c1noc(-c2cccn3c(CNC(=O)c4ccccc4F)nnc23)n1	KDM5B inhibitor inconclusive, SNCA expr inh inconclusive
COc1cccc(CC(=O)N2CC(CNc3ccccc3)C3(C2)CN(c2ccccc2)C3)c1 (configuration not stated)	KDM5B inhibitor 18µM
COC(=O)[C@@H]1Cc2nc[nH]c2CN1Cc1ccc([N+](=O)[O-])cc1	KDM5B inhibitor 28µM
O=C(NCc1ccncc1)c1ccc(-c2ccc(N3CCCCC3)nc2)cc1	KDM5B inhibitor inconclusive, HEK293 viab inconclusive
CC1(C(=O)NCCCn2ccnc2)CCc2cnc(NCc3ccccc3)nc21 (configuration not stated)	KDM5B inhibitor 39.8µM, SNCA expr inh inconclusive
NC(=O)c1cccc2[nH]c([C@H]3CCN(Cc4cccc(Cl)c4)C3)nc12	KDM5B inhibitor 35µM
CN(C)CCCNS(=O)(=O)c1ccc(-n2nnc3ccccc32)c([N+](=O)[O-])c1	none (no result: IP6K1 inhibitor, SNCA expr inh, HEK293 viab)
O=C(NCCc1cnc[nH]1)c1ccc(-c2ncc3cnc(-c4ccccc4)cn23)cc1	none (no result: KDM5B inhibitor)
COc1ccccc1CNC[C@@H]1C=C(C)[C@H](Cc2nc3c(C)cccc3[nH]2)C[C@H]1C(C)C	SNCA expr inh inconclusive, HEK293 viab 35µM
CC1(C(=O)NCc2ccncc2)CCCc2cnc(NCc3ccccc3)nc21 (configuration not stated)	KDM5B inhibitor 35µM
Cc1cc2c(-c3cccc(O)c3)nc(-c3c(C)noc3C)cc2[nH]1	none
O=C(NCc1ccccn1)C1CCCN(c2nc3ncccc3o2)C1 (configuration not stated)	KDM5B inhibitor 35µM
Cc1cc(Nc2cc(N3CCN(C)CC3)nc(/C=C/c3ccccc3)n2)n[nH]1	HEK293 viab 30µM (no result: KDM5B inhibitor, SNCA expr inh)
c1cc(-c2noc([C@@H]3CCCN3C3CCOCC3)n2)cc(N2CCCC2)n1	KDM5B inhibitor inconclusive
CC(CNC(=O)Cc1n[nH]c(=O)c2ccccc12)N1CCOCC1 (configuration not stated)	none (no result: IP6K1 inhibitor, SNCA expr inh, HEK293 viab)
O=c1cc(-c2ccccn2)oc2c(Nc3cccnc3)nccc12	KDM5B inhibitor inconclusive
COc1ccc(Cl)cc1-c1ncc2c(n1)OCCN(c1ccccc1)C2=O	KDM5B inhibitor 28µM
COc1cccc(-c2ccccc2NC(=O)C2CCN(Cc3cc(OC)ccc3O)CC2)c1	KDM5B inhibitor 16µM
CC(=O)Nc1ccc(NC(=O)Cn2c(=O)ccc3cc(S(=O)(=O)N4CCC(C)CC4)ccc32)cc1	none
FC(F)(F)c1ccc(N2C3CCC2CN(Cc2ccc(-c4cccs4)cc2)C3)cc1	KDM5B inhibitor 28.2µM, SNCA expr inh inconclusive
O=C(Nc1ccccc1)c1ccc2c(c1)OCCN(c1ccccc1)C2	KDM5B inhibitor 28µM
CCCCCCCCCCCCSCC(=O)O	none (no result: IP6K1 inhibitor, SNCA expr inh, HEK293 viab)
CCS(=O)(=O)c1oc(-c2ccc(F)cc2)nc1S(=O)(=O)c1ccc(Br)cc1	KDM5B inhibitor inconclusive, SNCA expr inh inconclusive, HEK293 viab 16µM
COc1ccc(NC(=O)C2(C)CCCc3cnc(Nc4cccnc4)nc32)cc1 (configuration not stated)	HEK293 viab inconclusive
Fc1cc(Nc2ncc(-c3ccccc3)c3c2OCC3)cc(N2CCOCC2)c1	KDM5B inhibitor 13µM
Cc1nn(CC(=O)NCc2ccc(Cl)cc2)c(=O)c2cc3sccc3n12	none
CCc1ccc(Nc2nnc(-c3cc4cc(OC)ccc4oc3=O)s2)cc1	HEK293 viab inconclusive
COc1ccc(Nc2cc3c(cn2)NCCN(Cc2ccccc2)C3)cc1	KDM5B inhibitor inconclusive, SNCA expr inh inconclusive, HEK293 viab inconclusive
COc1ccc(Cl)cc1NC(=O)C(C)N1Cc2ccccc2C1=O (configuration not stated)	none
